Screening data deposited in PubChem by The Scripps Research Institute Molecular Screening Center.
PAFAH2 inh: inhibitors of human PAFAH2 | recombinant PAFAH2, FP-rhodamine activity probe, fluorescence polarization | AID 492956 | Q99487 | inhibition, % at 3.39 µM | hit rate 0.99% among 340,000;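 active means inhibition above the mean over all tested compounds plus 3 SD, cut at about 30% in these data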;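 further: inhibitors block probe labeling of enzyme so polarization drops; 0% = enzyme with DMSO and 100% = wells lacking PAFAH2 protein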
PAFAH1B2 FP inh: blocks human PAF acetylhydrolase 1b catalytic subunit 2 | AID 492953 | P68402 | inhibition, % at 3.39 µM | recombinant PAFAH1B2, FP-rhodamine activity probe, fluorescence polarization | hit rate 1.2% among 340,000;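 active means inhibition above the mean of all tested compounds plus 3 SD, cut at about 24% in these data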;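 further: 0% = enzyme with DMSO and 100% = wells lacking PAFAH1B2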
Fam108B inh: counter-screen for RBBP9 inhibitors: inhibitors of mouse Fam108B; hit rate 0.33% among 300,000; recombinant Fam108B, FP-Rh probe fluorescence polarization; inhibition, % at 9.51 µM;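 active means inhibition above the screen mean inhibition plus 3 SD, computed separately per campaign, cut at about 18% in these data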;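 further: inhibitors lower polarization as less probe binds the enzyme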
PME-1 inh: blocks human protein phosphatase methylesterase 1; hit rate 0.53% among 320,000; inhibition, % at 5.9 µM; recombinant PME-1, FP-Rh probe fluorescence polarization; Q9Y570;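 active means inhibition above the campaign mean of all compounds plus 3 SD, cut at about 26% in these data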;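 further: competitive labeling of PME-1 active site by serine hydrolase directed probe; 0% = PME-1 with DMSO and 100% = wells lacking PME-1 enzyme; inhibitors block probe labeling so polarization falls and inhibition rises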
Target sequence (Q9Y570 whole entry, looked up): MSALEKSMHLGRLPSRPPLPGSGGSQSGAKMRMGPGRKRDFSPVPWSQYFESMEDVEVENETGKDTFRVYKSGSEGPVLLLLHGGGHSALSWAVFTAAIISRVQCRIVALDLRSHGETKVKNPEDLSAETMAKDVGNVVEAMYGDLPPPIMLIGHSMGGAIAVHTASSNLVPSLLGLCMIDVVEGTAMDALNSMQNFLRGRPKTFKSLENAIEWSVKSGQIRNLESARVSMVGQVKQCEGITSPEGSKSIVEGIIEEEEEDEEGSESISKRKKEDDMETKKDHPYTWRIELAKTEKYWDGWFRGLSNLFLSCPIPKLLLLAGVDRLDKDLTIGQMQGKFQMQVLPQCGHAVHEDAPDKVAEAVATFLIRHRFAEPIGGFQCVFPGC
pPAFAH inh: inhibitors of human plasma PAF acetylhydrolase (pPAFAH); recombinant pPAFAH, FP-rhodamine probe fluorescence polarization; hit rate 1.5% among 330,000; AID 463082; inhibition, % at 3.39 µM;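 active means inhibition above the mean inhibition across the screen plus 3 SD, cut at about 25% in these data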;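 further: inhibitors block binding of the rhodamine activity-based probe so polarization drops; 0% = enzyme with DMSO and 100% = wells lacking pPAFAH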
PAFAH1B3 inh: PAFAH1B3 (human) inhibition. Q15102. recombinant PAFAH1B3, FP-rhodamine probe, fluorescence polarization. inhibition, % at 3.39 µM. hit rate 0.28% among 340,000;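 active means inhibition above the screen-wide average of all tested compounds plus 3 SD, cut at about 25% in these data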;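 further: 0% = enzyme with DMSO only and 100% = wells lacking PAFAH1B3 protein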
Target sequence (Q15102 whole entry, looked up): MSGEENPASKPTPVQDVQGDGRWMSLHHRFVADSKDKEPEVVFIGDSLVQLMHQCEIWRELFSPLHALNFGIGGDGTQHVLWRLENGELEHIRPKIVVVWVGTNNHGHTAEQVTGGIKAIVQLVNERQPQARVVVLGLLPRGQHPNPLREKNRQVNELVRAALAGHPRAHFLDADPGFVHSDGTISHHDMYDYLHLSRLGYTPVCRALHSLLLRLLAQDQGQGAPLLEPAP
Numbers without * were called inactive; x = no result given. Hits are enriched below; roughly 2.9% of the tested compounds scored in any of these assays.

SMILES	PAFAH2 inh	PAFAH1B2 FP inh	Fam108B inh	PME-1 inh	pPAFAH inh	PAFAH1B3 inh
COc1ccc2nc(NN=C(C)c3ccccn3)cc(C)c2c1	5	2	x	x	x	5
N#CC12COC3(CCCCC3C1(C#N)C#N)OC2=N (stereo not given)	38*	20	-3	12	5	35*
COc1ccc(NC(=O)COC(=O)c2ccc(C)c(S(=O)(=O)N3CCCCC3)c2)cc1	20	4	x	7	10	12
O=C(N=Nc1c(O)[nH]c2ccccc12)c1cccs1	15	9	5	28*	0	5
CCOc1ccc2nc(SCC(=O)Nc3ccc4c(c3)OCCO4)[nH]c2c1	7	2	3	27*	8	8
CN1/C(=C\C(=O)COC(=O)c2ccc(O)c(O)c2)C(C)(C)c2ccccc21	x	x	-11	-21	32*	x
O=C(Nc1ccc(Cl)cc1F)c1cccc2ccccc12	3	4	-2	0	11	7
COc1cccc(/C=N/NC(=O)CNC(=O)COc2ccccc2)c1O	3	7	0	-1	4	11
O=[N+]([O-])c1ccc(NN=Cc2cccc3ccccc23)cc1	7	3	x	x	x	3
CCC(=O)OC1(C)C(=O)C=C2C=C(CCCCNC(=O)OC(C)(C)C)OC=C2C1=O (stereo not given)	x	x	2	4	30*	x
Cc1ccccc1Nc1nc(-c2sc(NC(=O)c3ccc([N+](=O)[O-])cc3)nc2C)cs1	x	x	14	5	10	x
Cc1cccc(-n2nc3c(c2NC(=O)c2ccco2)CSC3)c1C	10	-6	-3	-15	31*	1
CC(=O)c1ccc(OC(C)C)c(CSc2nc(O)cc(=O)[nH]2)c1	7	4	9	-4	28*	-4
CC1(C)N([O-])c2cc([N+](=O)[O-])ccc2[N+]1=O	x	x	15	23	31*	x
CCC1CCc2c(sc(N)c2C(N)=O)C1 (stereo not given)	0	-2	0	-2	8	11
COC(=O)/C=C/c1ccccc1CN1[C@@H](CC(=O)OC)c2ccccc2S1(=O)=O	3	3	x	0	0	13
Clc1ccc(Cn2c(/C=C/c3ccco3)nc3ccccc32)cc1	-1	-8	-9	-4	33*	-11
NC(=S)N/N=C/c1cccc(O)c1O	0	7	5	1	32*	1
C[C@H](CO)N1C[C@H](C)[C@@H](CN(C)C(=O)Nc2ccc(C(F)(F)F)cc2)Oc2c(NS(=O)(=O)c3cccs3)cccc2C1=O	2	25*	x	x	12	2
Nc1c(-c2ccc3c(c2)OCCO3)oc2ccccc2c1=O	2	3	-2	-10	2	4
O=C(CCCCCBr)N1CCC(CC2CC(c3cccc(Br)c3)=NO2)(C(=O)NCC2CCCCC2)CC1 (stereo not given)	8	2	0	2	25*	7
Cc1ccc(-c2nc(CSCC(=O)N3CCN(c4ccccn4)CC3)c(C)o2)cc1	3	25*	-2	3	0	3
CC(C)c1ccc(NS(=O)(=O)c2ccc3[nH]cc(C(=O)N4CCC(C(N)=O)CC4)c(=O)c3c2)cc1	1	2	-2	-2	70*	6
Nc1c(C(=O)OCC(=O)Nc2cccc([N+](=O)[O-])c2)[nH]c(=O)[nH]c1=O	7	10	x	x	25*	12
C[C@@H]1COC(=O)[C@H](Cc2ccc(F)cc2)C/C=C\C[C@@H](CC(=O)NCCO)C(=O)N1	1	33*	x	x	0	6
SMILES	PAFAH2 inh	PAFAH1B2 FP inh	Fam108B inh	PME-1 inh	pPAFAH inh	PAFAH1B3 inh
Cc1cccc(NC(=O)CSCC(=O)Nc2cc(Cl)ccc2N2CCOCC2)c1	-3	11	0	12	4	-8
CCCC[C@@H]1C=C(C(=O)O)[C@H](c2ccc(C)cc2)N1S(=O)(=O)c1ccc(C)cc1	15	2	x	x	6	3
COc1ccc(/C=c2\s/c(=C/C(=O)c3ccc(C)cc3)[nH]c2=O)c(OC)c1	-27	-2	-3	27*	21	-2
Cn1cccc1C(=O)OCC(=O)Nc1ccc2c(c1)CCC2	62*	-1	-4	-3	28*	1
CC(Oc1ccccc1)C(=O)Nc1nnc(S(=O)(=O)Nc2ccccc2)s1 (stereo not given)	5	10	0	1	29*	7
COC(=O)c1ccc(-n2cncn2)c([N+](=O)[O-])c1	2	3	-2	0	5	2
O=C(Oc1ccc(Br)cc1C(=S)N1CCOCC1)c1ccc(F)cc1	13	2	2	12	5	9
CCN(CC)c1ccc(S(=O)(=O)N2CCOCC2)cc1NC(=O)COC(=O)c1ccco1	29	6	-3	22	2	8
CCOc1ccc(/C=C2\SC(=S)N(C(C(=O)O)c3ccccc3)C2=O)cc1OC (stereo not given)	2	3	2	35*	1	5
O=C(COC(=O)Cc1c[nH]c2ccccc12)Nc1ccccc1	22	6	-4	4	13	5
CCOc1ccc(C(=O)OCC(=O)NCCNC(=O)COC(=O)c2ccc(OCC)cc2)cc1	-2	-1	2	3	3	5
Cc1ccc(OCc2nnc(NC(=O)c3ccco3)s2)cc1	2	25*	0	-11	-3	5
O=C(N/N=C/c1ccc(O)c2ncccc12)c1cccc(Br)c1	13	17	12	23	27*	26*
Cc1ccccc1C(=O)N1CCC(C(=O)NC(C)c2ccc(-n3ccnc3)cc2)CC1 (stereo not given)	-1	11	2	-1	-4	14
Cc1ccc(C(=O)Nc2ccc(C(=O)N3CCCCC3)cc2)o1	5	4	-2	9	-2	1
CC(C)CC(C(=O)Nc1cccc(O)c1)N1C(=O)c2ccccc2C1=O (stereo not given)	-2	-3	0	-1	11	8
CCOc1ccccc1N1CCN(C(=O)c2cc(-c3cc(OC)ccc3OC)nc3ccccc23)CC1	7	-1	0	7	4	4
O=C(NCCCN1CCOCC1)c1ccc(NS(=O)(=O)c2ccccc2)cc1	11	1	-6	1	3	-1
Cc1ccc(C)c(NC(=O)CN(C)C(=O)c2oc3c(Cl)cccc3c2C)c1	8	-3	1	-1	2	8
CC1Cc2cc(S(=O)(=O)N3CCC(C(=O)N(C)Cc4ccco4)CC3)ccc2N1C(=O)C1CCC1 (stereo not given)	-3	2	4	3	5	4
Cc1ccc(-n2c(-c3ccc(Cl)cc3)n[nH]c2=S)c(C)c1	4	29*	4	11	1	4
Cn1ccc(C(=O)OCC(=O)c2ccccc2)n1	6	0	1	4	1	8
CN(C)C=NC(=O)c1[nH]c2ccc(Cl)cc2c1-c1ccccc1	3	-1	-5	-11	29*	-1
